According to PubChem BioAssay AID588814 (The Scripps Research Institute Molecular Screening Center, 2011):
Among all 360,000 compounds or so, about 1,200 (0.33%) were called active.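 The calls were made as follows: active = activation above the run's mean compound activation plus 3 SD (cut at about 16% in these data); inactive = the rest.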 For the sample, actives were picked, then their nearest neighbours and some compounds at random.

The molecules below were run against Muscarinic acetylcholine receptor M1 (Homo sapiens) (UniProt P11229) (assay: human M1 muscarinic receptor agonists, primary screen, Fluo-8 calcium fluorescence, CHO-K1 cells, HTS (AID 588814;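 also: peak over basal fluorescence ratio within a 140 s kinetic read after compound addition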)). Conditions: CHO-K1 hM1, Fluo-8 calcium fluorescence, agonist mode; at 3 µM; stronger effect = higher value; 0% DMSO, 100% acetylcholine EC100.
Sequence of Muscarinic acetylcholine receptor M1 (Homo sapiens) (P11229 whole entry, looked up): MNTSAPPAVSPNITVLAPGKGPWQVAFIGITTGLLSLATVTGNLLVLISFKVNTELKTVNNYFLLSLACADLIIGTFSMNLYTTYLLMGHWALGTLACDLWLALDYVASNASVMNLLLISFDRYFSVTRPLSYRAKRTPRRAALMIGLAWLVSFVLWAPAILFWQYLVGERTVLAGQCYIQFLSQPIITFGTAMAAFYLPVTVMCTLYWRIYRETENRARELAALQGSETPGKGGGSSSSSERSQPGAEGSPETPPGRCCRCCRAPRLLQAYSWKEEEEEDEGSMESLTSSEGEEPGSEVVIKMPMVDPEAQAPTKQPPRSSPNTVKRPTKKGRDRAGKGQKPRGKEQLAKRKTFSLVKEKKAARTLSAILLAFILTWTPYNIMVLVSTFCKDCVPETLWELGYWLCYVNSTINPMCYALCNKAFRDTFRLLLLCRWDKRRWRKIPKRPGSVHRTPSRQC

activation, active:
O=C(NC1CCCCC1)N1CCc2[nH]c3ccccc3c2C1 18.1%
CCOc1ccc(NS(=O)(=O)c2ccc(C(=O)NCC(c3ccccc3OC)N3CCCC3)cc2)cc1 (stereo not given) 22.7%
CCN(CC)CCCC(C)n1c2nc(=O)[nH]c(=O)c-2nc2cc(Cl)ccc21 (stereo not given) 182%
Cc1ccc2nc(/C(C#N)=C\c3ccc(OC(=O)c4cccs4)cc3)[nH]c2c1 21.8%
COc1ccc(C(=O)NC(=S)NNC(=O)c2c(-c3ccccc3)noc2C)cc1 44.6%
CCN1/C(=C\c2ccc3ccccc3[n+]2CC)Sc2cc(C)ccc21 26.1%
COc1cc(OC)c(-n2cc(-c3ccc(Cl)cc3)[nH]c2=O)cc1Cl 58%
O=C(/C=C(O)/C=C/c1ccc(O)cc1)/C=C/c1ccc(O)cc1 30%
CCOC(=O)C1CCCN(Cc2nc(N)nc(Nc3ccc(C)cc3)n2)C1 (stereo not given) 28.3%
Cc1ccc(-n2nc(C)c(/C=N/NC(=O)c3cccs3)c2Cl)cc1 16.7%
Cc1cc2nc3c(=O)n(Cc4ccccc4)c(=O)[nH]c3nc2cc1N 24.8%
Cc1ccc(NC(=O)CN2C(=O)NC(C)(c3ccc(Cl)cc3)C2=O)c(Br)c1 (stereo not given) 17.6%
CC(=O)Oc1ccc(Cn2c(C)c(C(=O)NCc3ccc(C#N)cc3)sc2=O)cc1 33%
CC(Oc1ccc2ccccc2c1)C(=O)NNC(=S)NC(=O)c1ccco1 (stereo not given) 51.6%
Cc1ccccc1NC(=S)NC(=O)Cc1ccc(Cl)cc1 29.9%
CC(=O)OC(C)C[N+](C)(C)C (stereo not given) 115%
O=c1[nH]c2ccccc2n1C1CCN(CCOc2ccccc2)CC1 75.4%
CN(C)c1ccc(/C=C2\NC(=S)N(Cc3ccccc3)C2=O)cc1 47.3%
O=C(CCCN=C1NS(=O)(=O)c2ccccc21)OCC(=O)c1ccc(F)c(F)c1 27%
CN(C(=O)CN(CCO)CC(=O)N(C)C(C)(C)Cc1ccccc1)C(C)(C)Cc1ccccc1 27.2%

activation, inactive:
COc1ccc(Nc2nc(N)nc(CSC(=S)N3CCC(C)CC3)n2)cc1 -4.28%
CCCCNC(=O)CCn1c(=O)c2ccccc2n(Cc2cc(C)ccc2C)c1=O -4.41%
CC(Oc1ccccc1)C(=O)Nc1oc(-c2ccco2)c(-c2ccco2)c1C#N (stereo not given) -4.2%
COc1ccc(/C=C/C(=O)c2c(O)cc(OC)cc2OC)cc1 -5.79%
O=C(NC(c1ccc(-c2ccccc2)cc1)c1cnccn1)C1CCN(CCOc2ccc(Cl)cc2Cl)CC1 (stereo not given) -1.39%
O=C(NN1CCOCC1)c1cccc(F)c1 -3.15%
COc1ccc(CNC(=O)c2nnn(CC(=O)Nc3cc(C)cc(C)c3)c2N)cc1 -1.24%
O[C@H]1C[C@H](c2ccc(Cl)cc2)N(Cc2cccs2)C[C@@H]1n1cc(C2CC2)nn1 1.89%
O=C(CN(Cc1ccccc1)C(=O)CCC(=O)Nc1ccccn1)NCCc1ccccc1 -5.06%
CC(C)N(C(=O)Cn1cc(SCC(=O)N2CCCC2)c2ccccc21)C(C)C -6.14%
Cc1c(C(=O)NCc2ccc(C#N)cc2)sc(=O)n1Cc1ccc(C(=O)N(C)C)cc1 -5.38%
COCCNc1cc(-c2ccccc2)nc2cc(-c3cccc(F)c3)nn12 -4.59%
Cc1nn(-c2ccccc2)c(NC(=O)c2cccs2)c(-c2ccc(Cl)cc2)c1=O -7.73%
CCOc1c(N2CCCCC2)c(=O)c1=O -7.26%
CCCN(C(=O)c1nc2nccc(C)n2n1)c1c(N)n(Cc2ccccc2)c(=O)[nH]c1=O -3.03%
CC(C)CNC(=O)C1CCCN(S(=O)(=O)c2ccc(-n3cnnn3)cc2)C1 (stereo not given) -2.97%
COC(=O)c1cc(NS(=O)(=O)c2ccc3c(c2)c(=O)n(C)c(=O)n3C)cc(C(=O)OC)c1 -0.41%
C=CCn1c(SCc2c(C(=O)OC)sc(N)c2C(=O)OC)nnc1-c1ccc(Cl)cc1 0%
CCOC(=O)[C@H]1[C@H]2COc3cc(OC)ccc3[C@@H]2N2C(=O)N(c3ccc(Br)cc3)C(=O)[C@@]12C -5.08%
O=C(Cn1cnc2ccccc2c1=O)NCC1COc2ccccc2O1 (stereo not given) -0.06%
OC(c1ccc(F)cc1)c1ncc(-c2cccc(C(F)(F)F)c2)[nH]1 (stereo not given) 6.15%
COc1ccc(NC(=O)Cn2nnc(C(=O)NCCc3ccc(OC)c(OC)c3)c2N)cc1 -1.8%
CCOCc1nnc(NC(=O)CCC2CCCCC2)s1 -1.9%
CC(=NNC(=O)c1ccncc1)c1ccc(Cl)c(Cl)c1 -2.06%
CC(C)(C)NC(=O)NC(=O)CN1CCC(Cc2ccccc2)CC1 -13.3%
CN(CC(=O)NCCN1CCOCC1)S(=O)(=O)c1ccc(F)cc1 -1.7%
CCOc1ccc(CCNC(=O)COC(=O)c2c(OC)cccc2OC)cc1OCC 0.68%
COc1cccc(C=CC(=O)C=CC=Cc2ccccc2)c1 -0.1%
O=C(CCN1CCN(c2ccccc2)CC1)NNC(=S)Nc1ccccc1 -3%
Cc1ccc(NS(=O)(=O)c2cc3c(cc2C)NC(=O)CO3)cc1 1.51%
CCc1ccc(-c2cc3c(=O)n(CC(=O)NCCCN4CCN(Cc5ccccc5)CC4)nc(C)n3n2)cc1 0.73%
CCN(CC)C(=O)C1=C(C)N(Cc2ccc(OC)cc2)C(=O)C(CC(=O)NCc2ccco2)C1 (stereo not given) -7.01%
CC(C)Cn1c(CCC(=O)O)ccc1-c1cccs1 -4.32%
Cc1cc(N/C=C\C(=O)c2ccc(Cl)c(Cl)c2)no1 -3.12%
Cc1[nH]c2ccccc2c1C(=O)COC(=O)c1c(-c2ccccc2)noc1C -5.12%
CSCc1cc(N(C)C)nc(SCc2ccc(Cl)cc2Cl)n1 1.65%
CN(C(=O)COC(=O)c1ccc(Br)o1)c1c(N)n(Cc2ccccc2)c(=O)[nH]c1=O -3.72%
CN1C=CC=C/C1=C1\SC(=S)N(Cc2ccccc2)C1=O -13.4%
CCOc1ccc(NC(=O)CC(Cc2ccc(Cl)cc2)C(=O)O)cc1 (stereo not given) -7.97%
Cc1oc2nc(SCC(=O)Nc3ccc(S(N)(=O)=O)cc3)nc(NC(=O)c3ccccc3)c2c1C -4.87%
CC1Cc2ccccc2N1CC(=O)Nc1ccc(S(N)(=O)=O)cc1 (stereo not given) 0.2%
Fc1ccccc1COc1ccccc1CNCc1ccncc1 -7.35%
COc1ccc(CCNC2=C(Cl)C(=O)N(Cc3ccccc3)C2=O)cc1OC -3.94%
COc1ccc(C(c2nnnn2C2CCCC2)N2CCN(C/C=C/c3ccccc3)CC2)cc1 (stereo not given) -7.67%
CC(=O)Nc1cccc(C(=O)OCC(=O)c2ccc3c(c2)OCO3)c1 6.09%
Cc1ccc(S(=O)(=O)N2CCN(C(=O)CN3C(=O)NC(C)(c4ccc(Cl)cc4)C3=O)CC2)c(C)c1 (stereo not given) -3.67%
CCOc1ccc(S(=O)(=O)Nc2ccc(C(=O)NCCCN3CCCC3=O)cc2)cc1 -1.87%
Cc1ccc(N2C(=O)C3C4C=CC(CC4)C3C2=O)cc1Cl (stereo not given) -1.43%
CC(=O)NC(=S)NNC(=O)c1ccc(Br)cc1 -8.87%
CN(C(=O)CN1C(=O)NC(C)(CCc2ccccc2)C1=O)c1ccccc1 (stereo not given) -0.73%
CC(=O)Nc1cccc(-c2ccnc3c2CC(C)(C(=O)NCc2ccccc2)O3)c1 (stereo not given) -0.77%
CCOC(=O)C(CC)/C(C)=N\NC(=O)c1cccc(C)c1 (stereo not given) -0.97%
O=C(/C=C/c1ccc(F)cc1)NC(=S)NNC(=O)c1cccnc1 1.15%
O=S(=O)(Nc1ccc(Cl)cn1)c1cnc(Cl)c(Br)c1 -0.28%
NS(=O)(=O)c1ccc(NC(=O)COC(=O)CCc2c[nH]c3ccccc23)cc1 -0.53%
CC1CCN(C(=O)CSc2nnc(-c3ccco3)n2N)CC1 -4.05%
O=C(OCCN=C1NS(=O)(=O)c2ccccc21)c1cccc([N+](=O)[O-])c1 -1.9%
CC(=O)C[C@@H](O)CC(=O)[C@H]1OC(=O)CCCCCCc2ccccc21 10.4%
COc1ccc(C(C#N)=C2C=CC(=NO)c3ccccc32)cc1 -8%
CCOc1ccc(S(=O)(=O)N2CCC(C(=O)NCC(=O)Nc3cccc(Cl)c3C)CC2)cc1 -2.79%
CCCOc1ccc(F)cc1-c1cc(C(=O)NCc2ccc(F)cc2)[nH]n1 -7.18%
Cc1ccc(C(C)C)c(OCc2nnc(SCC(=O)Nc3nccs3)n2C)c1 -4.42%
Cc1ccc(C(=O)NC2CCN(C(=O)Nc3ccccc3Cl)CC2)cc1 -1.42%
O=C(Cn1ncc2c3ccccc3n(Cc3ccccc3)c2c1=O)NCc1ccccn1 -0.49%
CCCNC(=O)C1CC(=O)N(c2ccc(OCc3ccccc3)cc2)C1 (stereo not given) 1.07%
NS(=O)(=O)c1ccc(NC(=O)COC(=O)c2ccco2)cc1 -0.06%
CCOc1ccccc1NC(=S)NC(=O)CCc1ccccc1 -3.2%
Cc1ccc(S(=O)(=O)N(CC(=O)Nc2cccnc2)c2ccc(Br)cc2)cc1 -0.74%
Nc1nc(SCC(=O)NNc2c(Cl)cc(Cl)cc2Cl)n[nH]1 -4.83%
CC(=O)NC(CC(=O)Nc1nc(-c2ccccc2)c(C(C)=O)s1)c1ccccc1 (stereo not given) -2.65%
